# Reference: PubChem BioAssay (Tox21)
# Records with an inconclusive call do not appear. Some structures have more than one record in an assay (separate samples or runs), and their calls can disagree. The source made the active and inactive calls. Unless noted, the call rests on the fitted dose curve; in most records, active means well fitted cell-killing curve with a large enough effect in the repeat runs; inconclusive means weak or mixed curves, or effect the other way; inactive means no such curve, though single readings can be large or run the other way.
# Target: Retinoic acid receptor RXR-alpha (Homo sapiens) (UniProt P19793)
# Test: qHTS assay to identify small molecule agonists of the RXR signaling pathway (AID 1159527; calls by dose curve; further: nearly all actives have a fitted effect of over 35% in size)
# Conditions: HEK293T RXRa-UAS-bla, beta-lactamase ratio, 16 h; series mostly up to 76.8 µM; activation: at the top concentration
# Summary of the method: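 Using 9-cis retinoic acid as the reference agonist, chemicals were tested in HEK 293T cells […] for 16 hr; substrate loading lasted 2 hr at room temperature.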
# On the % scale 0 is the no-effect control and ±100 the full control effect.
# Chain of Retinoic acid receptor RXR-alpha (Homo sapiens) (P19793 whole entry, looked up): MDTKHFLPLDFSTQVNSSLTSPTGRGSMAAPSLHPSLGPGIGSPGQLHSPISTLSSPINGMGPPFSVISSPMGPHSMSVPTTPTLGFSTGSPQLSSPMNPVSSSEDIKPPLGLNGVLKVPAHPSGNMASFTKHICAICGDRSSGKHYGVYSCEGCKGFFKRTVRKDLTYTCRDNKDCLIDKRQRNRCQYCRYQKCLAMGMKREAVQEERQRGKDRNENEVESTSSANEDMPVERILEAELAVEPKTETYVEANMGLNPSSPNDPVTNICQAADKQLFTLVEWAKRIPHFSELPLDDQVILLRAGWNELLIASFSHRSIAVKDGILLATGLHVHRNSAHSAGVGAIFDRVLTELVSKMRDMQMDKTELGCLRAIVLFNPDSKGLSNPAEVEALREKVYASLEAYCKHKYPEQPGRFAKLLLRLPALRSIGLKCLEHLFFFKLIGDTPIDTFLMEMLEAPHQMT
SMILES,Potency,activation
CCCCCCCCOC(=O)c1ccc(O)cc1,inactive,–
C=C(C)C(=O)OCC[N+](C)(C)C,–,1.14% (inactive)
CC(NN)c1ccccc1 (stereo not drawn),–,-0.0243% [at 15.8 µM] (inactive)
ON=C1CCCC1,–,-18.6% (inactive)
Nc1ccccc1O,–,-7.65% (inactive)
CCCCN(CCCC)C(=O)N(CCCC)CCCC,–,-6.88% (inactive)

# Test system: not listed separately
# Test: qHTS assay to identify small molecule agonists of the RXR signaling pathway - cell viability counter screen (AID 1159529); further: nearly all actives have a fitted effect of over 50% in size; further: potency means the concentration at half of the fitted maximal effect
# Conditions: RXR-alpha-bla HEK293T viability, CellTiter-Glo, 16 h; series mostly up to 76.8 µM; activity change, negative = cytotoxicity: at the top concentration
# Summary of the method: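 Compounds dissolved in DMSO were pinned onto HEK 293T cells carrying a beta-lactamase reporter under RXR-alpha control and incubated 16 hr. Cytotoxicity was then quantified by CellTiter-Glo luminescence.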
SMILES,Potency,"activity change, negative = cytotoxicity"
CCCCCCCCOC(=O)c1ccc(O)cc1,43.5 µM (active) and inactive,–
C=C(C)C(=O)OCC[N+](C)(C)C,–,-1% (inactive)
Oc1cccc(-c2c3nc(c(-c4cccc(O)c4)c4ccc([nH]4)c(-c4cccc(O)c4)c4nc(c(-c5cccc(O)c5)c5ccc2[nH]5)CC4)C=C3)c1,23.9 µM (active),–
CCN(CC)CCNC(=O)c1c(C)[nH]c(/C=C2\C(=O)Nc3ccc(F)cc32)c1C,7.56 µM (active),–
Oc1ccc(C2(c3ccc(O)cc3)CC3CC2C2CCCC32)cc1 (stereo not drawn),16.7 µM (active),–
CC(NN)c1ccccc1 (stereo not drawn),–,-0.339% [at 15.8 µM] (inactive)
Cc1cc2c(cc1C(F)(F)F)N(C(=O)Nc1ccc(Oc3cccnc3C)nc1)CC2,–,-28.1% (inactive)
CC[C@H]1O[C@]2(CC[C@@H]1C)C[C@@H]1C[C@@H](C/C=C(\C)C[C@@H](C)/C=C/C=C3\CO[C@@H]4[C@H](O)C(C)=C[C@@H](C(=O)O1)[C@]34O)O2,19.3 µM (active),–
O=C(Nc1cccc([N+](=O)[O-])c1)c1cc2ccccc2cc1O,–,-20.8% (inactive)
[Cl][Au]([Cl])[Cl],24.5 µM (active),–
CCCCCCCCCOC(=O)c1ccc(O)cc1,24.2 µM (active),–
O=C1CCCCCN1SSN1CCCCCC1=O,–,-13.6% (inactive)
Clc1ccccc1C(c1ccccc1)(c1ccccc1)n1ccnc1,21.9 µM (active),–
Nc1nc2ccccc2n1Cc1ccc(F)cc1,–,-13.3% [at 35.3 µM] (inactive)
CCCCCCCC/C=C\CCCCCCCCOCCO,22.6 µM (active),–
O=[N+]([O-])c1cc(Cl)c(Cl)c(Cl)c1Cl,–,8.77% (inactive)
CCCCCCCCCCCC(=O)NCCCN(C)C,15.5 µM (active),–
CC1=C(C(=O)OC(C)C)C(c2cccc([N+](=O)[O-])c2)C(C(=O)OC2CN(C(c3ccccc3)c3ccccc3)C2)=C(N)N1 (stereo not drawn),13.4 µM (active),–
Nc1ccc(N)c2ccccc12,21.8 µM (active),–
Oc1c(Cl)cc(Cl)c2cccnc12,0.952 µM (active),–
O=c1c(-c2ccccc2)c1-c1ccccc1,6.01 µM (active),–
CC(C)(C)C1CCC(CC2=C(O)c3ccccc3C(=O)C2=O)CC1 (stereo not drawn),–,-1.18% [at 35.3 µM] (inactive)
N/C(=N\N=C\c1ccc(Cl)cc1)N/N=C/c1ccc(Cl)cc1,19 µM (active),–
CCCCCCCCCCCCCCCCCC[N+](C)(C)Cc1ccccc1,4.95 µM (active),–
CC[C@@]1(O)C(=O)OCc2c1cc1n(c2=O)Cc2c-1nc1ccccc1c2/C=N/OC(C)(C)C,0.848 µM (active),–
O=C1CCCc2c1cc1ccc3cccc4ccc2c1c34,–,8.03% (inactive)
CCCCN(CCCC)C(=O)N(CCCC)CCCC,–,0.21% (inactive)
